# A selection: hits, their analogues and other compounds. The true share with any hit is near 3.5%.
# MITF primary = inhibitors of human MITF; 0.91% of 650,000 active; O75030; AlphaScreen MITF homodimerization, bead proximity signal; inhibition, % at 2.6 µM; in the data active = inhibition above about 50%;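 note: 0% = vehicle wells with protein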
# Target sequence (O75030 whole entry, looked up): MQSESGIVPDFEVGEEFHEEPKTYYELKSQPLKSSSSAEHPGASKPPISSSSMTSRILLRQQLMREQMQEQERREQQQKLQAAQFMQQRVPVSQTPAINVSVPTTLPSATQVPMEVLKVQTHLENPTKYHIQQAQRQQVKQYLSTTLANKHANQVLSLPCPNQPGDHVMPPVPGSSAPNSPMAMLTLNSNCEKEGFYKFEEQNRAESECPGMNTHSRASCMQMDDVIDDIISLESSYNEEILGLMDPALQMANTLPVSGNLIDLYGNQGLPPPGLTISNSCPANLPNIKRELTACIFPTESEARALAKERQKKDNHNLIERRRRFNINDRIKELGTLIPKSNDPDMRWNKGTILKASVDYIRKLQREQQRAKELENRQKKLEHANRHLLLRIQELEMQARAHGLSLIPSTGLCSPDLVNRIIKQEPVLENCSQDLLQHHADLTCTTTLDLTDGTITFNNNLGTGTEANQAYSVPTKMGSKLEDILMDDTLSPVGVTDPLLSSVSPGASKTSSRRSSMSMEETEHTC
# GPR151 ag = activates the human receptor GPR151; AID 1508602; PathHunter beta-arrestin GPR151 cells, luminescence; Q8TDV0; 1% of 650,000 active; activation, % at 11.2 µM; in the data active = activation above about 4.9%;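 note: 0% = median of compound wells and 100% = cells with positive control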
# FBW7 act = human FBW7 E3 ligase activation, primary screen; AlphaScreen FBW7–phospho-cyclin E peptide binding, activator screen; 0.13% of 650,000 active; Q969H0; normalized activity (activation), % at 26.1 µM; AID 1259310; in the data active = normalized activity above about 1.9%;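 note: purified mutant Fbw7 with reduced substrate affinity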
# TEAD-YAP block = TEAD-YAP interaction inhibition | HEK-TIYL cells, TEAD-Gal4/YAP UAS-luciferase luminescence | inhibition, % at 9.12 µM | 1.4% of 640,000 active; in the data active = inhibition above about 32%;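 note: 0% = median of test compound wells and 100% = reference inhibitor wells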
# MITF inh conf = confirmation of human MITF inhibitors | shares compounds with MITF primary | AlphaScreen MITF homodimerization, biotin/His-MITF beads | inhibition, % at 2.6 µM | 16% of 4,700 active;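 active = inhibition above a cutoff derived from the DMSO control wells, cut at about 28% in these data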;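 note: 0% = MITF dimer wells with DMSO only; inhibitors lower the bead chemiluminescence by keeping MITF from dimerizing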
# AlphaScreen DR = AlphaScreen optical interference, dose response counter-screen | AID 1259373 | AlphaScreen optical interference counterscreen, cell-free | shares compounds with MITF primary | IC50, µM | 6% of 480 active; call rule not given here
# AlphaScreen intf2 = AlphaScreen optical interference, counter-screen; shares compounds with MITF primary; LysRS AlphaScreen counterscreen, signal interference, triplicate; inhibition, % at 2.6 µM; 7.6% of 4,700 active; AID 1259376;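 active = inhibition above a cutoff derived from the DMSO control wells, cut at about 30% in these data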
# Active calls of the source: *; . = no result given.
SMILES,MITF primary,GPR151 ag,FBW7 act,TEAD-YAP block,MITF inh conf,AlphaScreen intf2,others
CCC(C)N1CCN(Cc2ccc([N+](=O)[O-])cc2)CC1 (centres undefined),41,-2,0,-8,.,.,
O=C(O)CSc1cc(Cl)c2nonc2c1[N+](=O)[O-],87*,1,0,13,85*,21,AlphaScreen DR=>6.6
CCP(=S)(CC)c1cccc(C(=O)O)c1,2,0,0,8,.,.,
O=C(O)c1cc(Br)c([N+](=O)[O-])cc1[N+](=O)[O-],12,1,0,10,.,.,
O=[N+]([O-])c1ccccc1N1CCNCC1,4,-1,0,0,.,.,
NC(=O)OCCCc1ccccc1,-4,2,0,-10,.,.,
COc1ccc(CN2CCN(Cc3ccccc3)CC2)c(OC)c1,67*,-1,0,4,8,13,
CCC(CC)N1CCN(Cc2ccc(OC)cc2)CC1,54*,0,0,0,-6,-8,
COC(=O)C1(C#N)CC2c3ccccc3C1c1ccccc12 (centres undefined),-1,3,0,3,.,.,
COc1cc(C)c(CN2CCN(CCO)CC2)cc1C,51*,1,0,2,2,5,
O=[N+]([O-])c1c(Br)ccc2c1no[n+]2[O-],90*,0,0,-10,80*,5,AlphaScreen DR=>9.1
COc1ccc(/C=C\c2cc(OC)cc(OC)c2)cc1,4,0,.,.,.,.,
O=C1NC(=O)N(Cc2ccco2)C(=O)/C1=C\c1ccc(-c2ccc(Cl)c(C(=O)O)c2)o1,21,0,-1,1,.,.,
COc1ccc(CN2CCN(Cc3ccc(C)cc3)CC2)cc1,80*,0,0,6,1,8,
O=C(NCCCc1ccccc1)C(Cl)(Cl)Cl,-3,1,0,3,.,.,
CN1CCN(Cc2ccc(O)c3ncccc23)CC1,94*,0,-2,-5,106*,101*,
c1cc2c(cc1-c1ccc3c(c1)OCO3)COC1(CCNCC1)O2,-10,-1,1,9,.,.,
Brc1ccc(CNCCc2c[nH]c3ccccc23)cc1,55*,3,1,7,11,19,
O=[N+]([O-])c1ccc(N2CCN(Cc3cc(F)ccc3F)CC2)cc1,58*,-1,0,0,1,5,
CCOC(=O)C1C2NC(=S)N(c3ccccc3)C1(C)Oc1cc(OC)ccc12 (centres undefined),53*,-1,-1,-8,47*,30,AlphaScreen DR=>6.4
COc1ccc(OC)c(CN2CCN(C(C)C)CC2)c1,72*,0,0,1,4,4,
CN1CCc2nc(SCC(=O)NC(C)(C)C)c(C#N)cc2C1,-2,0,0,-1,.,.,
COc1ccc(CN2CCN(Cc3ccc(Cl)cc3)CC2)cc1Br,80*,-1,0,12,6,7,
CCOc1ccc(CN2CCN(c3ccccc3)CC2)cc1,35,3,0,-8,.,.,
CCOc1ccc(CN2CCN(Cc3cccc(C)c3)CC2)cc1,54*,1,0,14,1,4,
SMILES,MITF primary,GPR151 ag,FBW7 act,TEAD-YAP block,MITF inh conf,AlphaScreen intf2,others
CCOC(=O)C1=C(N)Oc2cc(O)ccc2C12C(=O)N1c3c(cccc32)C(C)CC1(C)C (centres undefined),6,0,0,8,.,.,
C=CCNC(=O)C1c2cccn2-c2ccccc2CN1C1CCN(C(C)=O)CC1 (centres undefined),16,-1,1,7,.,.,
COC(=O)C1C2c3ccccc3O[C@]1(C)N=c1s/c(=C/c3cccc(OC)c3)c(=O)n12 (some centres undefined),4,0,0,-2,.,.,
COc1cccc(CN2CCN(c3ccc(C(C)=O)cc3)CC2)c1,64*,0,0,-6,9,3,
CCCCc1nc2ccccc2c(=O)n1-c1ccc([N+](=O)[O-])cc1,3,-1,1,-34,.,.,
COc1cccc(-c2nn(CCC#N)cc2C(=O)n2nnc3ccccc32)c1,-3,3,0,-8,.,.,
CN1CCN(Cc2cc(F)ccc2F)CC1,69*,1,0,-10,16,14,
COc1ccc(CN2CCN(C(=O)COc3ccc(Cl)cc3)CC2)cc1,58*,0,0,5,14,17,
COc1ccccc1CN1CCN(C(=O)COc2cccc(C)c2)CC1,80*,-1,0,4,-7,-4,
COc1cccc(CN2CCN(C(C)C)CC2)c1OC,69*,1,0,6,1,-4,
CCc1ccc(CN2CCN(Cc3ccc(Cl)cc3)CC2)cc1,76*,0,0,4,11,18,
Cc1cccc(OCC(=O)N2CCN(Cc3ccncc3)CC2)c1,73*,0,0,-8,-3,3,
CC(=O)C1C2NC(=S)NC1(C)Oc1ccccc12 (centres undefined),15,4,0,5,.,.,
CCN(CC)C(=O)c1ccc(NC(=O)c2cccc(I)c2)cc1,-2,-2,1,-31,.,.,
O=C(COc1ccccc1)N1CCN(Cc2nnnn2-c2ccc(F)cc2)CC1,12,2,0,4,.,.,
CCc1ccc(CN2CCN(C(C)C)CC2)cc1,81*,-2,0,-8,29*,-9,AlphaScreen DR=>6.9
Cc1nn(CC(=O)N2CCC3(CC2)OCCO3)c(=O)c2cc3sccc3n12,65*,0,0,-3,24,5,
Cc1ccc(-n2c(-c3ccccc3F)nc3ccccc3c2=O)cc1,-2,0,0,-1,.,.,
COC(=O)CN1C(=O)C2(C(C(=O)OC(C)C)=C(C)OC(N)=C2C(=O)OC)c2ccccc21 (centres undefined),-10,-1,0,-6,.,.,
COc1cccc(CN2CCN(Cc3cccc(Cl)c3)CC2)c1,70*,-1,0,17,14,20,
CCC(CC)N1CCN(Cc2ccc(OC)c(OC)c2)CC1,69*,1,0,0,12,-1,
O=C(O)CCn1cc(C=C2C(=O)NC(=S)NC2=O)c(-c2cccc(Cl)c2)n1,1,0,0,10,.,.,
CCN1CCN(Cc2cc(OC)c(OC)c(OC)c2)CC1,52*,0,1,5,13,-6,
CCOc1ccc(CN2CCN(Cc3cccc(Cl)c3)CC2)cc1,67*,-1,0,6,-1,-2,
c1ccc2c(N3CCNCC3)cccc2c1,-16,4,0,2,.,.,
CCOc1ccc(CN2CCN(Cc3ccccc3F)CC2)cc1,75*,0,0,12,8,9,
CN1CCN(Cc2c(F)cccc2F)CC1,62*,1,0,2,-25,-2,
COc1ccc(OCC(=O)N2CCN(Cc3ccccc3C)CC2)cc1,54*,0,0,-6,6,0,
